# ± gives the standard deviation of the averaged measurements.
# Columns and labels:
# Experiment in all cases: promoter activity interaction Z-score (Lux/OD deviation from empty-vector control); higher = stronger promoter induction by the compound
# [1] = test system: E. coli BW25113 acrABp lux reporter
# In short: (§1)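 OD600 and luminescence of E. coli BW25113 reporter cultures (40 µl LB Lennox, 384-well plates, 37°C) were measured every 30 min for 12 h. Integration ran over 0–8 h for wild type or 1–9 h for deletion strains, and wells with growth below 10% of the median were dropped. The score is the Z-transformed residual of growth-normalised luminescence fitted against a control.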
# [2] = test system: E. coli BW25113 micFp lux reporter
# In short: as §1
# [3] = test system: E. coli BW25113 ompFp lux reporter
# In short: as §1
# [4] = test system: E. coli BW25113 robp lux reporter
# In short: as §1
# [5] = test system: E. coli BW25113 soxSp lux reporter
# In short: as §1
# [6] = test system: E. coli BW25113 tolCp lux reporter
# In short: as §1
# [7] = 4.8 µg/ml, genetic background: wild type
# [8] = 4.8 µg/ml, genetic background: ΔmarA
# [9] = 4.8 µg/ml, genetic background: Δrob
# [10] = 4.8 µg/ml, genetic background: ΔsoxS
# [11] = 9.5 µg/ml, genetic background: wild type
# [12] = 9.5 µg/ml, genetic background: ΔmarA
# [13] = 9.5 µg/ml, genetic background: Δrob
# [14] = 9.5 µg/ml, genetic background: ΔsoxS
# [15] = 19 µg/ml, genetic background: wild type
# [16] = 19 µg/ml, genetic background: ΔmarA
# [17] = 19 µg/ml, genetic background: Δrob
# [18] = 19 µg/ml, genetic background: ΔsoxS
# [19] = 38.1 µg/ml, genetic background: wild type
# [20] = 38.1 µg/ml, genetic background: ΔmarA
# [21] = 38.1 µg/ml, genetic background: Δrob
# [22] = 38.1 µg/ml, genetic background: ΔsoxS
structure (smiles),measurement,setting,value
NC(N)=S [Thiourea],promoter activity interaction Z-score,[1]; [7],-0.187 ± 0.18
same,promoter activity interaction Z-score,[1]; [8],-0.399 ± 0.26
same,promoter activity interaction Z-score,[1]; [9],-0.36 ± 0.23
same,promoter activity interaction Z-score,[1]; [10],-0.569 ± 0.35
same,promoter activity interaction Z-score,[1]; [11],-0.18 ± 0.14
same,promoter activity interaction Z-score,[1]; [12],0.241 ± 0.33
same,promoter activity interaction Z-score,[1]; [13],0.0155 ± 0.17
same,promoter activity interaction Z-score,[1]; [14],-0.239 ± 0.4
same,promoter activity interaction Z-score,[1]; [15],-0.0387 ± 0.081
same,promoter activity interaction Z-score,[1]; [16],-0.48 ± 0.68
same,promoter activity interaction Z-score,[1]; [17],-0.186 ± 0.13
same,promoter activity interaction Z-score,[1]; [18],-0.351 ± 0.079
same,promoter activity interaction Z-score,[1]; [19],-0.113 ± 0.22
same,promoter activity interaction Z-score,[1]; [20],-0.12 ± 0.22
same,promoter activity interaction Z-score,[1]; [21],0.24 ± 0.064
same,promoter activity interaction Z-score,[1]; [22],-0.0892 ± 0.19
same,promoter activity interaction Z-score,[2]; [7],-0.235 ± 0.23
same,promoter activity interaction Z-score,[2]; [8],-0.0756 ± 0.059
same,promoter activity interaction Z-score,[2]; [9],-0.0669 ± 0.076
same,promoter activity interaction Z-score,[2]; [10],-0.189 ± 0.15
same,promoter activity interaction Z-score,[2]; [11],0.261 ± 0.46
same,promoter activity interaction Z-score,[2]; [12],-0.0468 ± 0.13
same,promoter activity interaction Z-score,[2]; [13],-0.0323 ± 0.16
same,promoter activity interaction Z-score,[2]; [14],0.0238 ± 0.19
same,promoter activity interaction Z-score,[2]; [15],-0.293 ± 0.083
same,promoter activity interaction Z-score,[2]; [16],-0.144 ± 0.073
same,promoter activity interaction Z-score,[2]; [17],-0.0798 ± 0.19
same,promoter activity interaction Z-score,[2]; [18],-0.203 ± 0.18
same,promoter activity interaction Z-score,[2]; [19],-0.442 ± 0.33
same,promoter activity interaction Z-score,[2]; [20],-0.164 ± 0.059
same,promoter activity interaction Z-score,[2]; [21],-0.0862 ± 0.063
same,promoter activity interaction Z-score,[2]; [22],-0.341 ± 0.12
same,promoter activity interaction Z-score,[3]; [7],0.0411 ± 0.63
same,promoter activity interaction Z-score,[3]; [8],0.273 ± 0.023
same,promoter activity interaction Z-score,[3]; [9],0.0473 ± 0.84
same,promoter activity interaction Z-score,[3]; [10],-0.209 ± 0.4
same,promoter activity interaction Z-score,[3]; [11],0.331 ± 0.68
same,promoter activity interaction Z-score,[3]; [12],0.292 ± 0.32
same,promoter activity interaction Z-score,[3]; [13],0.271 ± 0.042
same,promoter activity interaction Z-score,[3]; [14],-0.0695 ± 0.25
same,promoter activity interaction Z-score,[3]; [15],0.307 ± 0.13
same,promoter activity interaction Z-score,[3]; [16],0.189 ± 0.15
same,promoter activity interaction Z-score,[3]; [17],-0.133 ± 0.22
same,promoter activity interaction Z-score,[3]; [18],-0.0487 ± 0.067
same,promoter activity interaction Z-score,[3]; [19],0.484 ± 0.11
same,promoter activity interaction Z-score,[3]; [20],0.567 ± 0.37
same,promoter activity interaction Z-score,[3]; [21],0.804 ± 0.41
same,promoter activity interaction Z-score,[3]; [22],0.352 ± 0.25
same,promoter activity interaction Z-score,[4]; [7],0.198 ± 0.54
same,promoter activity interaction Z-score,[4]; [8],-0.278 ± 0.4
same,promoter activity interaction Z-score,[4]; [9],-0.498 ± 0.88
same,promoter activity interaction Z-score,[4]; [10],-0.368 ± 0.72
same,promoter activity interaction Z-score,[4]; [11],0.517 ± 0.91
same,promoter activity interaction Z-score,[4]; [12],0.53 ± 0.53
same,promoter activity interaction Z-score,[4]; [13],-0.0465 ± 0.47
same,promoter activity interaction Z-score,[4]; [14],-0.206 ± 0.084
same,promoter activity interaction Z-score,[4]; [15],0.0253 ± 0.099
same,promoter activity interaction Z-score,[4]; [16],-0.564 ± 0.03
same,promoter activity interaction Z-score,[4]; [17],-0.172 ± 0.36
same,promoter activity interaction Z-score,[4]; [18],-0.633 ± 0.39
same,promoter activity interaction Z-score,[4]; [19],0.15 ± 0.3
same,promoter activity interaction Z-score,[4]; [20],-0.571 ± 0.48
same,promoter activity interaction Z-score,[4]; [21],0.0676 ± 0.18
same,promoter activity interaction Z-score,[4]; [22],-0.509 ± 0.51
same,promoter activity interaction Z-score,[5]; [7],-0.265 ± 0.12
same,promoter activity interaction Z-score,[5]; [8],-0.27 ± 0.0046
same,promoter activity interaction Z-score,[5]; [9],-0.311 ± 0.21
same,promoter activity interaction Z-score,[5]; [10],-0.36 ± 0.21
same,promoter activity interaction Z-score,[5]; [11],-0.21 ± 0.083
same,promoter activity interaction Z-score,[5]; [12],-0.161 ± 0.02
same,promoter activity interaction Z-score,[5]; [13],-0.36 ± 0.053
same,promoter activity interaction Z-score,[5]; [14],-0.318 ± 0.36
same,promoter activity interaction Z-score,[5]; [15],-0.205 ± 0.22
same,promoter activity interaction Z-score,[5]; [16],-0.41 ± 0.026
same,promoter activity interaction Z-score,[5]; [17],-0.292 ± 0.098
same,promoter activity interaction Z-score,[5]; [18],-0.397 ± 0.33
same,promoter activity interaction Z-score,[5]; [19],-0.492 ± 0.0079
same,promoter activity interaction Z-score,[5]; [20],-0.464 ± 0.087
same,promoter activity interaction Z-score,[5]; [21],-0.389 ± 0.024
same,promoter activity interaction Z-score,[5]; [22],-0.476 ± 0.5
same,promoter activity interaction Z-score,[6]; [7],-0.648 ± 0.31
same,promoter activity interaction Z-score,[6]; [8],-0.358 ± 0.66
same,promoter activity interaction Z-score,[6]; [9],0.771 ± 0.35
same,promoter activity interaction Z-score,[6]; [10],-0.943 ± 0.29
same,promoter activity interaction Z-score,[6]; [11],-0.618 ± 1.8
same,promoter activity interaction Z-score,[6]; [12],0.4 ± 0.71
same,promoter activity interaction Z-score,[6]; [13],0.609 ± 0.4
same,promoter activity interaction Z-score,[6]; [14],-0.368 ± 0.54
same,promoter activity interaction Z-score,[6]; [15],-0.0827 ± 0.073
same,promoter activity interaction Z-score,[6]; [16],-0.203 ± 0.14
same,promoter activity interaction Z-score,[6]; [17],-0.414 ± 0.69
same,promoter activity interaction Z-score,[6]; [18],0.14 ± 0.66
same,promoter activity interaction Z-score,[6]; [19],0.133 ± 0.26
same,promoter activity interaction Z-score,[6]; [20],-0.216 ± 0.12
same,promoter activity interaction Z-score,[6]; [21],0.188 ± 0.21
same,promoter activity interaction Z-score,[6]; [22],-0.969 ± 1.2

# Reference: the supplement of paper PMC12282887
